High-throughput results as filed in PubChem BioAssay.
RECQ1 inh-1 – RECQ1 (human) helicase inhibition; 240,000 compounds, 0.54% hits; RECQ1 DNA unwinding, red fluorescence kinetic read; Potency, µM (doses to about 57.3 µM), usual class: inhibitors; also: nearly all actives have a fitted effect of over 30% in size
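RECQ1T1 50 nM; forked duplex (20 bp + 30-nt ss tails) 200 nM, ATP 2 mM final; pH 8.0, 2 mM MgCl2, 2.5 ug/ml poly(dI-dC); 15 min compound preincubation; discontinuous kinetic read over 2 h at RT.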
L3MBTL1 inh – blocks human L3MBTL1; Q9Y468; AlphaScreen L3MBTL1–H3K9me1 peptide binding; Potency, µM (doses to about 57.1 µM), hits mostly inhibitors; 230,000 compounds, 0.66% hits; also: nearly all actives have a fitted effect of over 60% in size
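AlphaScreen assay: L3MBTL1 (50 nM final) was preincubated 30 min at room temperature with biotinylated H3(1-15)K9me1 peptide (75 nM final), then 30 min with library compounds; streptavidin donor and nickel chelate acceptor beads (10 ug/mL final) added, 30 min dark.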
APE1 inh – blocks human APE1 abasic DNA cleavage; P27695; recombinant APE1, TAMRA/BHQ-2 abasic DNA cleavage fluorescence; Potency, µM (highest dose often 65.8 µM), usual class: inhibitors; 350,000 compounds, 0.35% hits; AID 2517; also: nearly all actives have a fitted effect of over 55% in size
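0.75 nM APE1 + cpd, 15 min RT; start w/ 50 nM TAMRA/BHQ-2 THF-abasic dsDNA; kinetic fluor 525/598 nm ×3 reads @60 s; Δ(read3−read1); normalized to DMSO and NSC13755 control wells.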
JMJD2E inh – blocks human JMJD2E demethylase activity | B2RXH2 | JMJD2E catalytic domain, FDH-coupled NADH fluorescence (FDH is formaldehyde dehydrogenase) | Potency, µM (highest dose often 57.1 µM), actives largely listed as inhibitors | 230,000 compounds, 1.6% hits | AID 2147; active = well fitted inhibition curve with a large enough effect, not every such curve was filed as active; inconclusive = small, poorly fitted or top-dose-only effect, or another doubt; inactive = no such curve, though single readings can be large or run the other way; also: nearly all actives have a fitted effect of over 50% in size
BLM inh-1 – inhibitors of human Bloom syndrome helicase BLM | AID 2528 | recombinant BLM DNA unwinding, fluorescence dequenching | 350,000 compounds, 0.2% hits | P54132 | Potency, µM (series often up to 56.1 µM), most hits filed as inhibitors; also: nearly all actives have a fitted effect of over 35% in size
Target sequence (P54132 whole entry, looked up): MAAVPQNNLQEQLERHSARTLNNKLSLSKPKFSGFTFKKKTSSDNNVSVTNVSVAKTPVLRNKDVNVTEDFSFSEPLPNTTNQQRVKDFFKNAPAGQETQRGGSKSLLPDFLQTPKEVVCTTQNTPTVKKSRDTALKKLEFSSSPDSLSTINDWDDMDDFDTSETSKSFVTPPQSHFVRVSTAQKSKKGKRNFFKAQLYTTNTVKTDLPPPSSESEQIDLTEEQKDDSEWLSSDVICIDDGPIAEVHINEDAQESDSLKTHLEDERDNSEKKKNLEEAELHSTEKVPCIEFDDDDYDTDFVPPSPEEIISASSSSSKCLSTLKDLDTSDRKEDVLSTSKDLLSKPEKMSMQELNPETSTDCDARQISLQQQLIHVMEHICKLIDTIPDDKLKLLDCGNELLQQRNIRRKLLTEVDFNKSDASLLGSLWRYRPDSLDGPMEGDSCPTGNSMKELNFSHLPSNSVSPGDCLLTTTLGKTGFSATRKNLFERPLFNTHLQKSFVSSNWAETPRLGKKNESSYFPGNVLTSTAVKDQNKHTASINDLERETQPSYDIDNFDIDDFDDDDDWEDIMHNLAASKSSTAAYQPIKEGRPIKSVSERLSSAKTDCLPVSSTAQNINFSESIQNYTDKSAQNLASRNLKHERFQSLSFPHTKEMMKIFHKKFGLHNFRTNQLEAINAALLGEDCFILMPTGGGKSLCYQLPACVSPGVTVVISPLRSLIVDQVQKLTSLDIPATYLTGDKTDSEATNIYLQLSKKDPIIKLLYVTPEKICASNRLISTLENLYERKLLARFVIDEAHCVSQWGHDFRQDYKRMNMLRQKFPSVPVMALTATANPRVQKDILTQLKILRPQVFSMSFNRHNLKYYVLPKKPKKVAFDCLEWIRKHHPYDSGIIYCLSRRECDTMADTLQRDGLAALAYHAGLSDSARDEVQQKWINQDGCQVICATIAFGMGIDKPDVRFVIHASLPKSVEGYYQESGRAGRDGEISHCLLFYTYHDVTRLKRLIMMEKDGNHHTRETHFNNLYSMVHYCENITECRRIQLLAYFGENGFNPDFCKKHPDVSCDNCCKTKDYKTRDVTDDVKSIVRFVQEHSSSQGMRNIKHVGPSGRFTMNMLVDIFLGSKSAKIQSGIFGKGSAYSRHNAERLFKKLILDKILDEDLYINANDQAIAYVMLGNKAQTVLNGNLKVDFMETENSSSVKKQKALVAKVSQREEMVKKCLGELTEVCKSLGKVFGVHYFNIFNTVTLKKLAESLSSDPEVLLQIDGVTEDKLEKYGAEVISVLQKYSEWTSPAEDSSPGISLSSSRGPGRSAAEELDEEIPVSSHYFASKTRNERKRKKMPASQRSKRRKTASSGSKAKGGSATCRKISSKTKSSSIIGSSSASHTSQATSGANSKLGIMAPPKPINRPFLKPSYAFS
GoLoco inh red – blocks human Gai1 binding to RGS12 GoLoco peptide, red readout; P63096; Gai1:RGS12 GoLoco peptide FP, rhodamine, 10 min; Potency, µM (doses to about 61.6 µM), actives largely listed as inhibitors; 230,000 compounds, 0.44% hits; AID 880; active = well fitted inhibition curve with a large enough effect, not every such curve was filed as active; inactive = no such curve, though single readings can be large or run the other way; also: nearly all actives have a fitted effect of over 30% in size
BLM inh-2 – confirmation of inhibitors of human Bloom syndrome helicase BLM; shares compounds with BLM inh-1; BLM DNA unwinding, fluorescence quenching, biochemical; Potency, µM, usual class: inhibitors; 220 compounds, 40% hits;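 also: strand separation dequenches TAMRA so unwinding raises red fluorescence; series mostly up to about 69 µM; nearly all actives have a fitted effect of over 45% in size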
RECQ1 inh-2 – confirmation of human RECQ1 helicase inhibitors; shares compounds with RECQ1 inh-1; recombinant RECQ1 DNA unwinding, red fluorescence; Potency, µM (titrated, usually from 119 µM), most hits filed as inhibitors; 1,100 compounds, 15% hits; AID 504841; also: nearly all actives have a fitted effect of over 50% in size
Numbers stand for hits; . = inactive; ? = inconclusive; / = not tested or not shown; ! = a repeat was not active; [ ] = another dose, or the depositor's remark. Many of the other results were omitted from the sample, so hits are more common in it than they were. Unless noted, calls follow the shape of the dose curve; as a rule, active = well fitted curve in the direction sought with a large enough effect; inconclusive = small, poorly fitted or top-dose-only effect, or another doubt; inactive = no such curve, though single readings can be large; an effect the other way counts as inactive or inconclusive.

SMILES	RECQ1 inh-1	L3MBTL1 inh	APE1 inh	JMJD2E inh	BLM inh-1	GoLoco inh red	BLM inh-2	others
O=C(/C=C\c1ccco1)c1ccc(NC(=O)c2ccco2)cc1	?	11µM	?	?	20µM	.	.	RECQ1 inh-2=?
CN(C)[C@H]1C(=O)C(C(=O)NCN2CCCC2)=C(O)[C@]2(O)C(=O)C3=C(O)c4c(O)cccc4[C@](C)(O)[C@H]3C[C@H]12	/	/	/	/	14µM	.[14.2 µM]	20µM
Cn1cc(CNC(=O)c2cnn3c2NC(=C2CC2)C=C3C(F)F)cn1	/	/	.	/	/	/	/
O=C(CSc1n[nH]c(=O)[nH]c1=O)Nc1ccc2c(c1)C(=O)c1ccccc1C2=O	.	28µM	?	.	13µM	.	16µM
CC1CCCN(c2ncnc3c2cnn3-c2ccc(F)cc2)C1 (stereo not drawn)	/	/	/	/	.	/	/
COc1ccccc1CNc1nc(-c2ccc(N(C)C)cc2)nc2ccccc12	?	/	.	?	14µM	.	23µM	RECQ1 inh-2=.
Nc1cccn2c(-c3ccc(Cl)cc3)cnc12	.	.	.	?	.	.	/
NNC(=O)c1ccc(CSc2cccc3cccnc23)cc1	.	.	?	?	.	.	/
N#Cc1sc2nc(-c3ccccc3)cc(-c3ccco3)c2c1N	?	?	?	?	4µM	.	4.1µM
CCN1CCS/C1=C\C=C\C1=[N+](CC)CCS1	.	.	.	/	.	.	/
Nc1nc2[nH]cc(CCc3ccc(C(=O)NC(CCC(=O)O)C(=O)O)cc3)c2c(=O)[nH]1 (stereo not drawn)	/	/	/	/	.	/	/
Nc1ccc(N2CCCCC2)c2nonc12	?	?	.	.	22µM	.	.	RECQ1 inh-2=.
O=c1[nH]c(Nc2ccc(F)cc2)cc2ccccc12	?	/	.	?	32µM	.	?	RECQ1 inh-2=.
O=C(CSc1ccc(-c2ccco2)nn1)c1ccccc1	.	?	.	?	25µM	.	.
CC(C)(C)n1ncc2c(=O)n(Cc3ccccc3-c3ccccc3)cnc21	/	/	.	/	/	/	/
CC(=O)Nc1ccc2cc3ccc(NC(C)=O)cc3nc2c1	.	.	.	?	.	.	/
CCc1ccc(N2CSC3=C(C#N)C(c4cccs4)CC(=O)N3C2)cc1 (stereo not drawn)	?	.	.	?	.	.	/
O=C(NCC1CCCO1)c1coc2nc3ccccc3nc12 (stereo not drawn)	.	.	.	?	.	.	/
COCCNC(=O)c1cc2c(-c3ccc(Cl)cc3)nn(C)c2s1	.	/	?	?	.	.	/
COc1cc(Cl)c(C)cc1NC(=O)CSc1ncc(S(=O)(=O)c2ccc(C(C)(C)C)cc2)c(=O)[nH]1	/	/	/	/	16µM	/	23µM
Cn1c(SCC(=O)c2cc(Cl)c(Cl)s2)nnc1-c1ccco1	.	.	.	.	13µM	.	?
Cc1ccc(NC2=CC(=O)c3sc(C)nc3C2=O)cc1	.	/	?	/	7.9µM	/	20µM
Cc1oc2c(O)c(O)ccc2c(=O)c1-c1ccc(Cl)cc1	/	.	.	/	.	/	/
CCC(C)c1ccc(OCC(=O)Nc2cccc(-c3nc4ncccc4o3)c2)cc1 (stereo not drawn)	/	/	/	/	.	/	/
N#C/C(=C\c1ccc(OC(=O)c2cccs2)cc1)c1nc2ccccc2[nH]1	.	.	.	.	20µM	.	.
SMILES	RECQ1 inh-1	L3MBTL1 inh	APE1 inh	JMJD2E inh	BLM inh-1	GoLoco inh red	BLM inh-2	others
O=C(COc1ccc([N+](=O)[O-])cc1)Nc1nnc(-c2cccnc2)s1	?	?	?	.	16µM	.	?	RECQ1 inh-2=?
CNS(=O)(=O)c1ccc2nc(NC(=O)/C=C/c3ccco3)sc2c1	?	/	?	?	.	.	/	RECQ1 inh-2=.
CCCCSCc1[nH]c(=O)[nH]c1C(=O)CCCCC(=O)OCC	.	.	.	.	.	.	/
CC(C)CCOc1ccc(N)cc1	.	/	.	/	.	/	/
CCn1c(SCC(=O)NCc2ccco2)nc2ccccc2c1=O	?	.	.	?	.	.	/	RECQ1 inh-2=.
Oc1ccc(NCc2cccc(OCc3ccc(F)cc3)c2)cc1	?	?	.	.	14µM	.	?	RECQ1 inh-2=.
CCn1ncc(Br)c1C(=O)Nc1ccc(C(=O)OC(C)C)cc1	.	/	.	.	3.5µM	.	?
CCCCc1cc2c(cn1)=C(OC(=O)c1cccs1)C(C)(OC(=O)CC)C(=O)C=2 (stereo not drawn)	.[11.5 µM]	/	.[12.4 µM]	.[11.4 µM]	.[12.4 µM]	.[14.2 µM]	/
Cc1cc(=O)[nH]c2c(N=Nc3ccc(O)cc3)c(N)nn12	.	.	?	?	16µM	.	?
O=C(Cn1cc(SCc2ccc(Cl)cc2)c2ccccc21)N1CCCC1	/	/	/	/	.	/	/
COc1cc(NCCCC(C)N)c2ncccc2c1 (stereo not drawn)	?	.	?	?	35µM!	28µM	.
Cc1[nH]c2ccccc2c1-c1cc(-c2cc(-c3c(C)[nH]c4ccccc34)nc(N)n2)nc(N)n1	/	/	/	/	/	.[14.2 µM]	/
O=C(CS(=O)c1ccccc1[N+](=O)[O-])Oc1ccc(Br)cc1 (stereo not drawn)	.	.	.	.	.	.	/
CCn1cc2nc(SCC(=O)Nc3ccc(OC)c(OC)c3)n(Cc3ccc(Cl)cc3)c(=O)c2n1	/	/	/	/	.	/	/
S=C(Nc1ccc2nsnc2c1)N1CCCC1	?	.	?	?	7.9µM	.	?	RECQ1 inh-2=.
COc1ccc(Cn2c(=O)[nH]c3cc(C(=O)NCCC(C)C)ccc3c2=O)cc1	/	/	/	/	.	/	/
O=C(CCl)Nc1ccccc1Sc1ccc(Cl)cc1	.	/	.	.	16µM	.	11µM
COC(=O)c1ccc(COc2ccc(/C=C(\C#N)c3nc4ccccc4[nH]3)cc2OC)o1	?	.	.	22µM	14µM	.	?	RECQ1 inh-2=79µM
Cc1ccc(-c2nc(NC(=O)CSc3cc(C)c4ccccc4n3)ns2)cc1	.	.	?	.	6.3µM	.	18µM
O=C(CSc1ccccn1)Nc1ccc2c(c1)C(=O)c1ccccc1C2=O	.	.	?	.	25µM	.	?
Nc1c(C(=O)NC2CC2)sc2nc3c(c(-c4ccco4)c12)CC/C3=C/c1ccco1	.	0.89µM	.	?	5.6µM	.	?
COc1ccc2nc(-c3ccc(N(C)C)cc3)sc2c1	.	/	.	/	.	/	/
c1ccc2c(c1)ccc1ncccc12	.	/	.	.	.	.	/
O=C(/C=C/c1ccco1)c1ccc(O)cc1	.	/	?	?	.	.	/
Cc1[nH][nH]c(=O)c1C(c1ccc(-c2ccc(Cl)c(Cl)c2)o1)c1c(C)[nH][nH]c1=O	?	/	?	.	.	.	/	RECQ1 inh-2=?
